Screening data deposited in PubChem BioAssay by National Center for Advancing Translational Sciences (NCATS).
PI5P4K alpha inh: PI5P4K alpha (human) kinase inhibition. P48426. PI5P4Kalpha enzyme, ADP-Glo luminescence, 60 min; hits give low values. max response, %. actives 1.2% (n = 330,000). AID 652105; active = max response of -50% or lower; inconclusive = between -30% and -50%; inactive = -30% or higher; also: value at the top dose of about 77 µM; % is scaled to controls: 0 for no effect and ±100 for the full control effect
Target sequence (P48426 whole entry, looked up): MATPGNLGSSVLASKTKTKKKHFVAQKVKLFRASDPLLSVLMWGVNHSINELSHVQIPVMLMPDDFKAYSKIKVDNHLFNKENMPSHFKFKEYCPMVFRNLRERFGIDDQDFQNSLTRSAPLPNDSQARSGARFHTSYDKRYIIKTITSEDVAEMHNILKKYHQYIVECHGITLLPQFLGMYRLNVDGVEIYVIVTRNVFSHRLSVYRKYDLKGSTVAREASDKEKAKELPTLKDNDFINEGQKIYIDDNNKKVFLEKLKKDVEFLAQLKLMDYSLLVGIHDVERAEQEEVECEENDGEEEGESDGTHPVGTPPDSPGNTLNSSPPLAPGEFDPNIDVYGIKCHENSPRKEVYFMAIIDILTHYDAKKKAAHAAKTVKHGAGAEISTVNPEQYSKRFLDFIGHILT
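ADP-Glo luminescence end-point after a 60 min room-temperature kinase reaction. PI5P4Kalpha and substrate in HEPES pH 7.4 buffer with EGTA, 0.1% CHAPS and 5% DMSO; ATP at 5 microM final.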
BAZ2B inh: inhibitors of human BAZ2B bromodomain. Potency, µM (doses to about 114 µM), inactives show at the highest dose activity change, negative = inhibition, most hits filed as inhibitors. AlphaScreen BAZ2B-H3K14Ac peptide displacement. actives 4.4% (n = 360,000). AID 504333; also: potency is read from the fitted curve at half-maximal effect; % is scaled to controls: 0 for no effect and ±100 for the full control effect; nearly all actives have a fitted effect of over 60% in size
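Protein-peptide AlphaScreen: BAZ2B 50 nM, b-H3K14Ac 50 nM, 1x PBS pH 7.4 + 0.01% Tween-20. Preincubation 30 min RT; cpd 30 min RT (top 110 uM); beads 20 min RT, light-protected.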
HP1b binding inh: blocks HP1-beta chromodomain binding to methylated histone tails. P83916. AlphaScreen HP1-beta / biotin-H3K9me3 peptide binding. Potency, µM (titrated, usually from 114 µM), inactives show top-dose activity change, negative = inhibition, actives largely listed as inhibitors. actives 0.56% (n = 390,000); also: potency is read from the fitted curve at half-maximal effect; nearly all actives have a fitted effect of over 70% in size
Target sequence (P83916 whole entry, looked up): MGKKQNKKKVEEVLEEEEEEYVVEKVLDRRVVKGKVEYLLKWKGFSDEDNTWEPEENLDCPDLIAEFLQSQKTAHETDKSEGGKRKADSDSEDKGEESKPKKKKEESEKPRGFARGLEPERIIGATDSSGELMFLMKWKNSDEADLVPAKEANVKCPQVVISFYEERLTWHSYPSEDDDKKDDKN
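HP1-beta protein (50 nM final) preincubated 30 min at room temperature with biotinylated H3(1-18)K9me3 peptide (50 nM) in PBS pH 7.4, 0.01% Tween-20, then compound added for 30 min. AlphaScreen streptavidin donor/nickel chelate acceptor beads (10 ug/mL final), 30 min dark, luminescence read.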
PLK1 PBD inh: blocks phosphopeptide binding to human PLK1 polo-box domain. P53350. Plk1 PBD binding of FITC phosphopeptide, fluorescence polarization. Potency, µM, for the others: max response, negative = inhibition, hits mostly inhibitors. actives 2.8% (n = 360,000); also: potency is read from the fitted curve at half-maximal effect; series mostly up to about 57 µM; % is scaled to controls: 0 for no effect and ±100 for the full control effect; nearly all actives have a fitted effect of over 65% in size
JMJD2A Tudor inh: inhibitors of human JMJD2A Tudor domain. AlphaScreen JMJD2A-Tudor / H3K4me3 peptide binding. Potency, µM (top dose mostly 114 µM), without a hit: at the top dose activity change, negative = inhibition, hits mostly inhibitors. actives 4.4% (n = 390,000); also: potency is read from the fitted curve at half-maximal effect; % is scaled to controls: 0 for no effect and ±100 for the full control effect; nearly all actives have a fitted effect of over 50% in size
GCN5L2 inh: inhibitors of human GCN5L2 histone acetyltransferase. AID 504327. GCN5L2 HAT assay, ThioGlo1 CoA-SH fluorescence. Potency, µM (top dose mostly 58.9 µM), for inactives: top-dose activity change, negative = inhibition, most hits filed as inhibitors. Q92830. actives 0.21% (n = 390,000); also: potency is read from the fitted curve at half-maximal effect; % is scaled to controls: 0 for no effect and ±100 for the full control effect
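Enzyme at 20nM final was mixed with library compounds for 15 min at room temperature. Peptide H3(1-25) at 75uM, acetyl-CoA at 70uM and ThioGlo1 at 50uM were then added. Plates were read immediately and after 20 min (Ex340nm/Em540nm).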
Numbers without * were called inactive; ? = inconclusive; · = no result given; [ ] = another dose, or the depositor's remark. The list is not random: actives were taken first. Their share in the collection is about 7%. Unless noted, calls follow the shape of the dose curve; as a rule, active = well fitted curve in the direction sought with a large enough effect; inconclusive = small, poorly fitted or top-dose-only effect, or another doubt; inactive = no such curve, though single readings can be large; an effect the other way counts as inactive or inconclusive.

SMILES | PI5P4K alpha inh | BAZ2B inh | HP1b binding inh | PLK1 PBD inh | JMJD2A Tudor inh | GCN5L2 inh
Cc1sc(NC(=O)CCl)c(C(=O)c2ccccc2)c1C | · | ? | ? | 26.7µM* | 20µM* | -13.9%
O=S(=O)(c1ccc(NC(=S)NN=C(Cc2ccccc2)Cc2ccccc2)cc1)N1CCOCC1 | ? | 50.1µM* | -19.7% | -19.8% | -9.0%[11.4 µM] | 0.2%
COc1ccc(CCNC(=O)c2ccc3c(c2)N(Cc2ccc(F)cc2)C(=O)c2ccccc2S3(=O)=O)cc1OC | · | -10.3% | 20.1% | · | -16.2% | -9.7%
Cc1cc2c(cc(C(=O)N3CCC(C(=O)N4CCCC4)CC3)n2Cc2c(F)cccc2Cl)o1 | 10.4 | ? | -23.4% | -2.0% | 56.2µM* | -7.4%
O=C(CNC(=O)c1n[nH]c2ccccc12)Nc1ccc(F)c(F)c1F | 2.7 | · | 36.0% | 0.7% | -6.8% | -3.0%
CC1C(=O)N(Cc2cn(CCC3OCCO3)nn2)CCS(=O)(=O)N1Cc1ccc(-c2ccc(F)cc2)cc1 (stereo not drawn) | -25.9 | · | · | 5.32µM* | · | ·
O=C(O)c1ccc(N/N=C/c2ccncc2)cc1 | -3.7 | 5.7% | 29.8% | 3.6% | 10.0% | -11.0%
O=C1/C(=C/c2cccc([N+](=O)[O-])c2)Oc2cc(O)ccc21 | ? | -2.7% | 28.4% | 1.7% | -20.5% | -3.8%
Cc1ccc(CN2CCC(NC(=O)c3ccccc3)CC2)cc1 | -5.8 | -4.8% | 14.8% | 29.9µM* | -21.2% | -7.9%
O=C(Nc1ccccc1)C1CCCN1S(=O)(=O)c1cccs1 (stereo not drawn) | 6.3 | -8.4% | 25.4% | 1.0% | -8.5% | -0.3%
COc1ccccc1N1CCN(Cc2cc(=O)c(OCC(=O)NC(C)C)co2)CC1 | 2.3 | -2.6% | -16.6% | 9.47µM* | ? | -30.7%
CCN(CC(=O)Nc1ccc(NC(C)=O)cc1)C(=O)c1cc(CN2C(=O)c3ccccc3C2=O)ccc1OC | -1.3 | 8.3% | 19.0% | -3.3% | -9.0% | -29.1%
O=C(OCCCN1C(=O)c2ccccc2C1=O)c1ccco1 | -1.5 | 3.5% | 1.1% | 26.7µM* | -28.1%[11.4 µM] | -13.3%
CCOc1ccc(OCC(=O)c2c(O)c3ccccc3oc2=O)cc1 | -19.6 | 50.1µM* | ? | ? | 11.2µM* | -3.3%
NC(N)=N/N=C/c1cccc([N+](=O)[O-])c1O | -1.1 | ? | 2.4% | -2.7% | -19.8% | 4.3%
Cc1cc(C)nc(SCCc2ccncc2)n1 | -14.4 | 10.3% | 21.2% | ? | 4.47µM* | 63.3%
CSc1nc(Oc2ccc(F)cc2F)cc(C(F)(F)F)n1 | 23.0 | 53.8% | 86.1% | -4.2% | 66.4% | -5.4%
CC1(C)CNC(=O)c2sc(NC(=O)CN3CCOCC3)nc2C1 | -6.9 | 2.6% | 44.6% | 2.9% | 20µM* | -5.0%
CCc1nnc(N/N=C/c2cc(Br)c(O)cc2O)n1N | -69.0* | 50.1µM* | 41.0% | -25.7% | 79.4µM* | -2.9%
Cc1ccc(CNC(=O)CCNS(=O)(=O)c2ccc(C)cc2)cc1 | 3.8 | -5.4% | 23.9% | -0.5% | -0.3% | -1.4%
O=[N+]([O-])c1ccc(Cl)c(/C=N/n2c(-c3cccnc3)n[nH]c2=S)c1 | · | -18.7% | · | · | · | ?
COc1ccc(N2CCN(C(=O)C3CCCN(c4ncnc5c4nc4n5CCCCC4)C3)CC2)cc1 (stereo not drawn) | 1.2 | 28.2µM* | -1.9% | -15.3% | ? | -9.6%
COc1cc(-c2nc3ccc(Cl)cn3c2Nc2ccc3c(c2)OCO3)ccc1O | · | · | ? | · | 31.6µM* | -8.2%
CCCCc1nnc(NC(=O)CN2C(=O)c3ccccc3C2=O)s1 | -2.2 | -36.6% | 19.3% | -4.9% | -0.6% | 2.6%
COc1ccc(Cn2ccc3nc(C)c(C(=O)Nc4cc(OC)c(OC)c(OC)c4)cc3c2=O)cc1 | · | -2.0% | 93.0% | · | -11.3% | 6.1%
SMILES | PI5P4K alpha inh | BAZ2B inh | HP1b binding inh | PLK1 PBD inh | JMJD2A Tudor inh | GCN5L2 inh
CCOc1ccccc1C(=O)Nc1nn[nH]n1 | -3.2 | 50.1µM* | ? | -16.4% | 56.2µM* | -4.2%
COC(=O)c1sc(-c2ccccc2)cc1NC(=O)Nc1ccc(Cl)cc1 | · | -0.3% | 19.4% | · | -5.0% | -5.2%
Cc1cccc(-n2nc3c(c2NC(=O)c2ccco2)CSC3)c1C | · | -5.8% | -26.3% | ? | 50.1µM* | -22.1%
NC(=S)NN=Cc1nccc2c(C(F)(F)C(F)(F)C(F)(F)F)cccc12 | 7.1 | · | · | 2.8% | · | ·
CC1CCc2nn(CC(=O)NCc3ccco3)cc2C1 (stereo not drawn) | -2.7 | 6.2% | -20.9% | 29.9µM* | ? | -6.6%
CN(C)CCCNC(=S)/N=c1\sccn1Cc1ccccc1Cl | 4.5 | -13.3% | 29.1% | -6.6% | -28.4% | 0.2%
Cc1c(CC(=O)NCC(=O)O)c(=O)oc2cc3c(cc12)CCC(C)(C)O3 | 0.2 | -7.5% | 3.3% | -8.0% | -19.1% | 12.1%
CC(C)CNC(=O)c1[nH]c(C(F)(F)F)nc1-c1ccccc1 | 3.3 | · | · | -4.2% | · | ·
Cc1ccccc1-c1n[nH]c(=S)n1/N=C/C=C/c1ccco1 | -83.8* | 44.7µM* | -10.6% | ? | 17.8µM* | -7.8%
N#Cc1c(NC(=O)CSc2nc(-c3ccco3)cc(C(F)(F)F)n2)sc2c1CCCC2 | -10.3 | -5.3% | -14.8% | 21.2µM* | -11.6% | -10.3%
CCC(C)C(NC(=O)c1ccccc1NC(=O)c1ccco1)C(=O)NNC(=O)c1ccncc1 (stereo not drawn) | 3.8 | -2.9% | 35.8% | -8.6% | -10.3% | -0.6%
CCOC(=O)c1c(C)oc2c1c(C(c1ccncc1)N1CCOCC1)c(O)c1ccccc12 (stereo not drawn) | -21.8 | 14.1µM* | 70.8µM* | 10.6µM* | ? | -26.7%
CCOc1ccccc1/C=C/c1onc(C)c1S(=O)(=O)N1CCC(C(=O)NC(C)(C)C)CC1 | 1.3 | -2.5% | 32.6% | -3.1% | -14.3% | -7.0%
Cc1[nH]c(=S)sc1Cc1ccc(F)cc1 | -19.3 | -33.5% | -7.1% | ? | 39.8µM* | -8.4%
Cc1ccc(NC(=O)CN2C(=O)N/C(=C/c3cccn3-c3ccc(C(=O)O)cc3)C2=O)cc1 | -87.1* | 3.98µM* | 2.82µM* | 10.6µM* | 3.16µM* | ?
S=C(NCCc1c[nH]c2ccccc12)NC1CCCC1 | -0.4 | ? | 48.0% | -1.8% | -10.5% | 0.4%
COC(=O)CC1Oc2ccccc2N(Cc2ccc(C)cc2)C1=O (stereo not drawn) | -10.0 | 3.9% | 18.1% | 26.7µM* | -24.7%[11.4 µM] | -2.1%
CCN1C(=O)/C(=C2/C(=O)N3c4c(cc(OC(C)=O)cc42)C(C)=CC3(C)C)SC1=S | 5.4 | 2µM* | ? | -2.5% | ? | -1.2%
CCOc1cc(C(=S)N2CCOCC2)ccc1OS(=O)(=O)c1ccccc1 | 2.8 | -9.3% | 28.5% | -5.2% | -18.6% | -2.2%
Cc1cc(C)c2c(c1C)C(=O)CCC2 | -3.0 | · | 16.2%[57 µM] | 0.0% | 20.0% | ·
Cc1cccc(NC(=O)c2cccc(C(=O)Nc3cccc(C)c3)n2)c1 | -4.8 | · | -2.6% | -9.4% | -20.9% | ·
Cc1ccc(S(=O)(=O)NNC(=O)C2CCN(Cc3ccccc3)CC2)cc1 | -0.9 | -4.6% | 42.9% | -6.1% | 79.4µM* | 1.1%
CCOc1ccc(C2CC(=O)Nc3nc(SCc4ccccc4C)[nH]c(=O)c32)cc1OC (stereo not drawn) | · | -1.6% | 0.4% | · | -26.5% | -8.6%
